The values below come from publication PMC7862700, “An all-to-all approach to the identification of sequence-specific readers for epigenetic DNA modifications on cytosine”.

Holding throughout (assay): DAPPL (digital affinity profiling via proximity ligation, sequencing); 10 mM Tris-HCl pH 7.5, 50 mM NaCl, 1 mM DTT, 4% glycerol, room temperature, 30 min; GST-TFs on glutathione beads, 16-mer random dsDNA library, 0.1% formaldehyde crosslink after washing; high values mean tight binding
Common to all, as to conditions: protein: recombinant; tags: N-terminal GST; dsDNA, one strand shown

For one test, the target named is T1, FLI1 (Homo sapiens, UniProt Q01543 1-452).
T1 sequence: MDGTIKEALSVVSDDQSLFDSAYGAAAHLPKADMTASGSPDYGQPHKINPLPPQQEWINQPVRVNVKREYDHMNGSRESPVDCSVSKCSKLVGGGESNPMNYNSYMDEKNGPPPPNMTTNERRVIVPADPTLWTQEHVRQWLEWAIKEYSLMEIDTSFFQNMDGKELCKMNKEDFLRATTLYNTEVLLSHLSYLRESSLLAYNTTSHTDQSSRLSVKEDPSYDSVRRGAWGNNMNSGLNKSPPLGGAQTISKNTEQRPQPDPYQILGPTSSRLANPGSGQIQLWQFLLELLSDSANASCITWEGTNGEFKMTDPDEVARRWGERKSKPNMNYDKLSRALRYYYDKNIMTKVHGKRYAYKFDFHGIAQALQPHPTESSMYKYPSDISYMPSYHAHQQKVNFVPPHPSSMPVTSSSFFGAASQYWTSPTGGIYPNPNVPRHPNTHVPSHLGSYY
The procedure, abridged:
(§1)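 Binding signal is defined as a hexamer's read frequency for one factor over its frequency for the tag-only sample. To obtain reads, GST-fused human transcription factors were expressed in yeast, captured on glutathione beads, barcoded with DNA and pooled with that sample. Pools met 200 nmole of a 16-mer random double-stranded DNA library in Tris/NaCl/DTT/glycerol buffer for 30 min at room temperature before washing, 0.1% formaldehyde crosslinking, proximity ligation (BsaI/T4 ligase, 1 h, 37 °C), PCR and Illumina NextSeq500 sequencing.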

For another test, the target named is T2, ELK1 (Homo sapiens, UniProt P19419 1-428).
T2 sequence: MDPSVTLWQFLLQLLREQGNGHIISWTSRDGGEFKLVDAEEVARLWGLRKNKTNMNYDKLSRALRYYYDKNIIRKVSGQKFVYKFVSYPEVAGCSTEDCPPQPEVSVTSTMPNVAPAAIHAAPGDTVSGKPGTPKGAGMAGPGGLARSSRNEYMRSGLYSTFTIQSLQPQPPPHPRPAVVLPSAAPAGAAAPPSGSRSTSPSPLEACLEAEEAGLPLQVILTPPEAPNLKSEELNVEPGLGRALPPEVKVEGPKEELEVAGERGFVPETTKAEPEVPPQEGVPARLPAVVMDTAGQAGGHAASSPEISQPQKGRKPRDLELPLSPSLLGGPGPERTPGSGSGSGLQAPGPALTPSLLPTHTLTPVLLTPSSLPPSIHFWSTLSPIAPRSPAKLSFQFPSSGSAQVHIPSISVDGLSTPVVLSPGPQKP
The gist of the method: as §1

The next test deals with T3, GABPA (Homo sapiens, UniProt Q06546 1-454).
T3 sequence: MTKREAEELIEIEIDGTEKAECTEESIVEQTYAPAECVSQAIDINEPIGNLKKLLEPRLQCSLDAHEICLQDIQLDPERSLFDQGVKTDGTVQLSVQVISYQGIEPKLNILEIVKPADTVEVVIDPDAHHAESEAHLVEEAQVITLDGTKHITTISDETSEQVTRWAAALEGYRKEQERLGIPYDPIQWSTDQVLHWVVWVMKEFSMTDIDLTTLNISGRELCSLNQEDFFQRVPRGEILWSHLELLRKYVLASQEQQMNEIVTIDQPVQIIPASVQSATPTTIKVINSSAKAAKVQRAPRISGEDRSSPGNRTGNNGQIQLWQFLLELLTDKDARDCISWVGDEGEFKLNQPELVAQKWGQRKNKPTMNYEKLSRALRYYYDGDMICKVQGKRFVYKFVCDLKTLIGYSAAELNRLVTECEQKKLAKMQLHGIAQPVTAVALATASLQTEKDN
The procedure, abridged: as §1

The next test concerns the target T4, ERG (Homo sapiens, UniProt P11308 1-479).
T4 sequence: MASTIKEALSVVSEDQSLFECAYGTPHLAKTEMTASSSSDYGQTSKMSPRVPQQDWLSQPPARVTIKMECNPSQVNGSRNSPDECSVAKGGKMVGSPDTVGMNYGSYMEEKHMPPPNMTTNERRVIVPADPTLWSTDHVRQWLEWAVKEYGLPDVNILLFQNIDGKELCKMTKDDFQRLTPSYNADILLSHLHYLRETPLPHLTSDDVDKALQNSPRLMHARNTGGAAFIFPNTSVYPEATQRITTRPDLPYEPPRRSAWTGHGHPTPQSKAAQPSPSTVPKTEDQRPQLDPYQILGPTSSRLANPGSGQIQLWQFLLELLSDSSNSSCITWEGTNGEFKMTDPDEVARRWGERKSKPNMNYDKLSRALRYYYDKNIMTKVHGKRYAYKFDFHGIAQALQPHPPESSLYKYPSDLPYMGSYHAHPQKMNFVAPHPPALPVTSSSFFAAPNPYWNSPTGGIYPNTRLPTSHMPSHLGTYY
The procedure, abridged:
as §1

In another test the target is ELF1 (Homo sapiens, UniProt P32519 1-619). The procedure, abridged:
as §1

In a further test the target is T5, EHF (Homo sapiens, UniProt Q9NZC4 1-300).
T5 sequence: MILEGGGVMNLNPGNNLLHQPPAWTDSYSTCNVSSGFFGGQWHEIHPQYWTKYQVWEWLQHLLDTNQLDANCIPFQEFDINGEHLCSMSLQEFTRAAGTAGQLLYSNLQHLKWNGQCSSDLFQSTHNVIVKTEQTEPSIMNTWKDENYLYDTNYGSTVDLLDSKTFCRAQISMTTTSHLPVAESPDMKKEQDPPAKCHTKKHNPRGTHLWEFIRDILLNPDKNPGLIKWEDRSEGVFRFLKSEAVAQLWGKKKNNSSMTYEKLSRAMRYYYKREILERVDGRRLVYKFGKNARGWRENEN
The gist of the method: as §1

The target in a further test is SPI1 (Homo sapiens, UniProt P17947 1-270). The gist of the method:
as §1

The next test has as its target SPIB (Homo sapiens, UniProt Q01892 1-262). The procedure, abridged: as §1
The target of the next test is T6, ELK3 (Homo sapiens, UniProt P41970 1-407).
T6 sequence: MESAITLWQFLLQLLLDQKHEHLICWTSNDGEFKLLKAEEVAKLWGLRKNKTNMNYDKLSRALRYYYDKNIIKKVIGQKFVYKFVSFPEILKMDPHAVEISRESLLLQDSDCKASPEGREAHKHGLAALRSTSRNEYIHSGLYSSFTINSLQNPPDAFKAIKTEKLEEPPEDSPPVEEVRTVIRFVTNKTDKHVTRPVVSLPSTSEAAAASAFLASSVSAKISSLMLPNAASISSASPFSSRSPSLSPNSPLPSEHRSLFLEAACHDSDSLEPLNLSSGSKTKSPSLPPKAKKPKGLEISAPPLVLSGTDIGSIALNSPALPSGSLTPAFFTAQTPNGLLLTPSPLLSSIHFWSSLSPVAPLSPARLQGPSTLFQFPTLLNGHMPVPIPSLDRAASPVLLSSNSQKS
The procedure, abridged:
as §1

A further test has as its target T7, FEV (Homo sapiens, UniProt Q99581 1-238).
T7 sequence: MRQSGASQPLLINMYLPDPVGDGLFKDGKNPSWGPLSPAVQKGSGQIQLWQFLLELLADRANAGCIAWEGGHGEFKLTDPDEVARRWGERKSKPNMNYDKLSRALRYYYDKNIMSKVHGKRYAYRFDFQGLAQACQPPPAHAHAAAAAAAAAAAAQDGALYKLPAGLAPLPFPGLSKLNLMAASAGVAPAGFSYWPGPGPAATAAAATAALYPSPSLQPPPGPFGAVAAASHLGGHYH
The gist of the method:
as §1

Another test concerns the target ETV5 (Homo sapiens, UniProt P41161 1-510). The gist of the method:
as §1

Another test concerns the target T8, SPIC (Homo sapiens, UniProt Q8N5J4 1-248).
T8 sequence: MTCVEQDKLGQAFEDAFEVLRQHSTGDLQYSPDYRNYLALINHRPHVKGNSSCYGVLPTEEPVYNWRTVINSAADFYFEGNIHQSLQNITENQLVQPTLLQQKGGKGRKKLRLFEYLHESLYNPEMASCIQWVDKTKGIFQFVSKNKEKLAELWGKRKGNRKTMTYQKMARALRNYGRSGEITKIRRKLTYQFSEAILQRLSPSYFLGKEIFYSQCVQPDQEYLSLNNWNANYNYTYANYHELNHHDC
The gist of the method:
as §1

The next test concerns the target ELF4 (Homo sapiens, UniProt Q99607 1-663). The procedure, abridged:
as §1

The target of a further test is T9, ELK4 (Homo sapiens, UniProt P28324-2 1-405).
T9 sequence: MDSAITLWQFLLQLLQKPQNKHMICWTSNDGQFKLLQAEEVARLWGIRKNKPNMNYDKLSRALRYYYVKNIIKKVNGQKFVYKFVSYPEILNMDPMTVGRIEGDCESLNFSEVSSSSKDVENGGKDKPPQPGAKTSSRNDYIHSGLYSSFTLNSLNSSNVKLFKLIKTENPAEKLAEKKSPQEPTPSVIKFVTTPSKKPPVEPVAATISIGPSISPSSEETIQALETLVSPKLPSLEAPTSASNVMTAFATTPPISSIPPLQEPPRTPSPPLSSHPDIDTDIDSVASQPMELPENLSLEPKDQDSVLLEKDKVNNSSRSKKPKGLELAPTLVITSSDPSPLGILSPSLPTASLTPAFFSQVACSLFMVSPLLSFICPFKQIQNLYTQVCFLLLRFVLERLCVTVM
The gist of the method: as §1

In a further test the target is T10, ETV2 (Homo sapiens, UniProt O00321 1-342).
T10 sequence: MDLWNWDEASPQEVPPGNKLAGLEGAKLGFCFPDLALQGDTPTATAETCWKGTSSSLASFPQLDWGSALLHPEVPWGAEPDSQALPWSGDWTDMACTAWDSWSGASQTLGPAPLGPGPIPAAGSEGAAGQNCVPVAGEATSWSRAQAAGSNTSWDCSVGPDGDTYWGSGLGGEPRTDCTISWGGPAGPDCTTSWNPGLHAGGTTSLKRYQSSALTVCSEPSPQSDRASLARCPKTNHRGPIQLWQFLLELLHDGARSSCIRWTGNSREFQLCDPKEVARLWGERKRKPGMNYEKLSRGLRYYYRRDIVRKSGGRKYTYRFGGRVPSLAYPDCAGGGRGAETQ
The gist of the method:
as §1

For the next test, the target named is T11, ELF3 (Homo sapiens, UniProt P78545 1-371).
T11 sequence: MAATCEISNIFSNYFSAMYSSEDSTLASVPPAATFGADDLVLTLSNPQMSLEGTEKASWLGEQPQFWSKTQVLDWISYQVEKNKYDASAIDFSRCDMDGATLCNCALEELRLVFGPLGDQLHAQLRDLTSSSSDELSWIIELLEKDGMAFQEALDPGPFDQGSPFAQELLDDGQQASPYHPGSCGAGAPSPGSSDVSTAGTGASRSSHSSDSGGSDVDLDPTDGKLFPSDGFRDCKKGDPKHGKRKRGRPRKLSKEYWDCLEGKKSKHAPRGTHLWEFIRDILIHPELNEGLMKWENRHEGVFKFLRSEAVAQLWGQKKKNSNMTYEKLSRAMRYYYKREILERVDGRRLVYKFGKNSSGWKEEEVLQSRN
The gist of the method: as §1

Another test deals with ETV1 (Homo sapiens, UniProt P50549 1-477). The gist of the method: as §1
ETV1, sequence (P50549 whole entry): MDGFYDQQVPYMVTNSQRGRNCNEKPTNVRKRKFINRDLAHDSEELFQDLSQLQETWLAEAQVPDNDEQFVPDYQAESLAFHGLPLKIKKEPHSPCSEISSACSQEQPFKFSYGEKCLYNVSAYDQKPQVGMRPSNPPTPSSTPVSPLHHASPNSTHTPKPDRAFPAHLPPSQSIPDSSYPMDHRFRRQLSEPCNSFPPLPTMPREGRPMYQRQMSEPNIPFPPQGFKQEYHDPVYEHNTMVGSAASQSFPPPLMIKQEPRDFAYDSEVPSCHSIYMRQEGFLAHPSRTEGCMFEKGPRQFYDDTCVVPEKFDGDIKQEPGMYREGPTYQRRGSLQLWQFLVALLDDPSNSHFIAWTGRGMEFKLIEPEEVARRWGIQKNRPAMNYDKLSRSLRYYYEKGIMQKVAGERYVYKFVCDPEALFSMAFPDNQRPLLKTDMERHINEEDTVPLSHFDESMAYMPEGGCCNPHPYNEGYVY

ELF1, sequence (P32519 whole entry): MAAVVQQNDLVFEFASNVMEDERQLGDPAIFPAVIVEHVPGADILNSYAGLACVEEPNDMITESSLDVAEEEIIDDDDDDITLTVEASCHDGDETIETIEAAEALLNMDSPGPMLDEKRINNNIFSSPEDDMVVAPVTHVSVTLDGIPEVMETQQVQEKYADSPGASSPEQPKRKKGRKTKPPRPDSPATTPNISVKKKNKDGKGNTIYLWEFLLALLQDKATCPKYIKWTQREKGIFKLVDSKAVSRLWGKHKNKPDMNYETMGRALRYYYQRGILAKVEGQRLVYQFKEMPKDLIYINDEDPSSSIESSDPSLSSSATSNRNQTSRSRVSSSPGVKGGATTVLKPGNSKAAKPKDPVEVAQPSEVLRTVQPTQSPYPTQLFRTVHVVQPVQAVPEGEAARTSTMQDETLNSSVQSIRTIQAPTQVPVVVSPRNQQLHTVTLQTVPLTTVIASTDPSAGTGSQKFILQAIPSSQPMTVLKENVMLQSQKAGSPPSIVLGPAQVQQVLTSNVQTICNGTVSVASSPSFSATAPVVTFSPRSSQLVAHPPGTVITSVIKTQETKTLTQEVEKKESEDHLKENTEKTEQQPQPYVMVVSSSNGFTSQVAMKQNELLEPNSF
SPIB, sequence (Q01892 whole entry): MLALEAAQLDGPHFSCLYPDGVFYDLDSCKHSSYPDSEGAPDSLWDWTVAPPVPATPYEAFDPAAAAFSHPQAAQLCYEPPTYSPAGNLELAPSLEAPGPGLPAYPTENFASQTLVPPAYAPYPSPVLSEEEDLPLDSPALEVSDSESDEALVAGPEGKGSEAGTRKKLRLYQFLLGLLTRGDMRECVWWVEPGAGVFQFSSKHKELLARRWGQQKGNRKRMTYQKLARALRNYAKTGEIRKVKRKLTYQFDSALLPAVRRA
ETV5, sequence (P41161 whole entry): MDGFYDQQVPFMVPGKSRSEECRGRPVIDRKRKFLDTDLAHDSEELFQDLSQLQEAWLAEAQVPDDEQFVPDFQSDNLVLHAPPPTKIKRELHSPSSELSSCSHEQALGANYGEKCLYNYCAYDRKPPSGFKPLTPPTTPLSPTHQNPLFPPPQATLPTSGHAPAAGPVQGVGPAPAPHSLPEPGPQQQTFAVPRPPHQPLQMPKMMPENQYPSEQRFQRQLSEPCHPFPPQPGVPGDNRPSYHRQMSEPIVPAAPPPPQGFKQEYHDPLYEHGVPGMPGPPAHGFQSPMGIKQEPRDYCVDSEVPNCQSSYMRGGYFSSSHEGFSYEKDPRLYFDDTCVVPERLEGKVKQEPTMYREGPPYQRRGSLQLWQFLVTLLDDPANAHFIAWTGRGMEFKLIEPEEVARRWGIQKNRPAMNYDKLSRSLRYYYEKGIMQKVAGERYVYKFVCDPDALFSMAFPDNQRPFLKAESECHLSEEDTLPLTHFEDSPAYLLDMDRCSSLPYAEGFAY
ELF4, sequence (Q99607 whole entry): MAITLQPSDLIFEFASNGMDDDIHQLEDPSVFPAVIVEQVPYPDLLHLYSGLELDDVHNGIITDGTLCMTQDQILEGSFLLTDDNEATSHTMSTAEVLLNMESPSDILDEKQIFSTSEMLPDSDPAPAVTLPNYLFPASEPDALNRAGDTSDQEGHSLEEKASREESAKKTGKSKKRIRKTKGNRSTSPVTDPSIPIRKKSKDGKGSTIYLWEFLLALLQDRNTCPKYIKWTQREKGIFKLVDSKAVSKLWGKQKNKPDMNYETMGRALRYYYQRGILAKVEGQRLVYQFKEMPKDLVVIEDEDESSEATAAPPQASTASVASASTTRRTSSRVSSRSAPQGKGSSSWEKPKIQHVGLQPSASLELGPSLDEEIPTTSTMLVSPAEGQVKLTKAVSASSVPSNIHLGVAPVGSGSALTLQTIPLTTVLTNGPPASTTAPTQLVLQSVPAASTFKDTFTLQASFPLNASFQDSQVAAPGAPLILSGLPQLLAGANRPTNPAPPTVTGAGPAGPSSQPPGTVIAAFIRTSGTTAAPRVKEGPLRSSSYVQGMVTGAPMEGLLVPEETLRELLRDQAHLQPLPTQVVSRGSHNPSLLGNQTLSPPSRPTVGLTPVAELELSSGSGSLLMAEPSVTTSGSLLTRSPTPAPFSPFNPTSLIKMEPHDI

CAAACT: the binding signal is 1.18 fold enrichment (6-mer frequency, TF over GST control) with FLI1; 1.14 fold enrichment (6-mer frequency, TF over GST control) with ELK1; 1.21 fold enrichment (6-mer frequency, TF over GST control) in the test with GABPA; 1.12 fold enrichment (6-mer frequency, TF over GST control) in the test with ERG; 1.17 fold enrichment (6-mer frequency, TF over GST control) in the test with ELF1; 1.15 fold enrichment (6-mer frequency, TF over GST control) with EHF. The binding signal with SPI1 is 1.12 fold enrichment (6-mer frequency, TF over GST control); with SPIB, 1.14 fold enrichment (6-mer frequency, TF over GST control); with ELK3, 1.23 fold enrichment (6-mer frequency, TF over GST control); with FEV, 1.17 fold enrichment (6-mer frequency, TF over GST control); with ETV5, 1.16 fold enrichment (6-mer frequency, TF over GST control); with SPIC it was 1.14 fold enrichment (6-mer frequency, TF over GST control). For the same sequence, the binding signal with ELF4 is 1.17 fold enrichment (6-mer frequency, TF over GST control); with ELK4, 1.15 fold enrichment (6-mer frequency, TF over GST control); in the test with ETV2, 1.21 fold enrichment (6-mer frequency, TF over GST control); in the test with ELF3, 1.06 fold enrichment (6-mer frequency, TF over GST control); with ETV1 it was 1.28 fold enrichment (6-mer frequency, TF over GST control).
